Source: PubChem BioAssay AID588342 (National Center for Advancing Translational Sciences (NCATS), 2011)
About 25,000 (6.9%) of roughly 360,000 compounds were called active. Another 9% or so got no clear call; they are omitted. Many of the other results were omitted from the sample, so actives are more common in it than they were. A number with no mark means an inactive call. The call rests on the fitted dose curve; in most records, active means well fitted inhibition curve with a large enough effect; inconclusive means small, poorly fitted or top-dose-only effect; inactive means flat fitted curve, though single readings scatter.

Target: Luciferin 4-monooxygenase (Photinus pyralis) (UniProt P08659)
Experiment: qHTS profiling assay for firefly luciferase inhibitor/activator using purifed enzyme and Km concentrations of substrates (counterscreen for miR-21 project); further: nearly all actives have a fitted effect of over 55% in size;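 on activity change, negative = inhibition: plate controls were vehicle for no effect and reference inhibitor for full effect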
Conditions: purified FLuc, luminescence inhibition; series mostly up to 57.5 µM; activity change, negative = inhibition: at the top concentration
Text: MLPCN Grant: 1 R21 NS059478-01 (miR-21 grant) Assay Provider: NCGC NCGC Assay Overview: Firefly (Photinus pyralis) luciferase is one of the most commonly used transcriptional reporters for a number of reasons. It is considered one of the more dynamically responsive reporters -that is, responsive to changes in reporter transcription - as it requires no post-translational modifications and is enzymatically active directly after protein synthesis (Wood, 1998). Additionally, the half-life of the luciferase protein is short relative to other reporter-gene products (Wood, 1995). Whereas reporters with long half-lives potentially allow for increased signal due to accumulation of reporter-gene product, once accumulated in the cell, dynamic changes in reporter-gene expression may be difficult to detect(Fan and Wood, 2007; Almond et al., 2004). It has been shown that wild-type P. pyralis luciferase has a half-life of approximately […] hours in mammalian cells (Thompson et al., 1991). Firefly luciferase reporter-gene assays are also generally considered one of the most sensitive assay types (Wood, 1995; Wood, 1998). Although light produced in a bioluminescence reaction is of lower intensity than that produced during fluorescence emission, this is offset by little to no background light inherent to luminescent assays. Thus the luciferase reporter can be expressed at much lower levels than fluorescent proteins while still providing robust signal. # However, it was initially observed, in 1991, by Thompson et al., that compounds that resemble the substrates of firefly luciferase (FLuc) can act as competitive inhibitors of the enzyme, and that these compounds, upon interaction with luciferase in the cell, can actually stabilize the protein and increase its half-life. Accumulated intracellular FLuc protein can be measured as an increase in luminescence signal, upon addition of detection reagents (which contain high concentrations of FLuc substrates) commonly used in high-throughput screening. In cell-based reporter gene assays that use FLuc as the reporter gene to quantitate the potential influence of a given compound against the target biology, this apparent increase in luminescence can mistakenly be interpreted as identification of a compound that is active against the target of interest. This is the case for the miR-21 FLuc reporter gene assay used to identify inhibitors of the miR-21 pathway (PubChem AID 2289) - compounds of interest will inhibit miR-21 biogenesis/expression or activity, and are identified by causing an increase in luminescence, due to increased FLuc translation. However, FLuc inhibitory compounds that stabilize the FLuc protein will give an identical read-out, making it difficult to distinguish compounds that are active against the target from those active against FLuc. Previous profiling work to determine the prevalence of compounds that affect FLuc enzymatic activity (PubChem AID 411) identified that ~3% of the MLSMR library (then at ~72K) inhibited FLuc. […] Since the MLSMR had grown to ~350K compounds, and since it was expected that a significant percentage of compounds found active in the miR-21 FLuc assay would be FLuc inhibitors, the library was screened for activity against FLuc using a biochemical assay of purified FLuc and KM concentrations of FLuc substrates (D-luciferin and ATP).
NCGC Assay Protocol Summary: Reagents: 50mM Tris acetate, pH 7.5; 10mM Mg acetate; 10uM D-luciferin (Sigma #L9504); 10uM ATP; 0.01% Tween-20; 0.05% BSA; 10nM P. pyralis luciferase (Sigma #L9506) Control compounds used were two known firefly luciferase inhibitors (compounds (2) and (5) in Auld et al., 2010), and DMSO. […]

Chain of Luciferin 4-monooxygenase (Photinus pyralis) (P08659 whole entry, looked up): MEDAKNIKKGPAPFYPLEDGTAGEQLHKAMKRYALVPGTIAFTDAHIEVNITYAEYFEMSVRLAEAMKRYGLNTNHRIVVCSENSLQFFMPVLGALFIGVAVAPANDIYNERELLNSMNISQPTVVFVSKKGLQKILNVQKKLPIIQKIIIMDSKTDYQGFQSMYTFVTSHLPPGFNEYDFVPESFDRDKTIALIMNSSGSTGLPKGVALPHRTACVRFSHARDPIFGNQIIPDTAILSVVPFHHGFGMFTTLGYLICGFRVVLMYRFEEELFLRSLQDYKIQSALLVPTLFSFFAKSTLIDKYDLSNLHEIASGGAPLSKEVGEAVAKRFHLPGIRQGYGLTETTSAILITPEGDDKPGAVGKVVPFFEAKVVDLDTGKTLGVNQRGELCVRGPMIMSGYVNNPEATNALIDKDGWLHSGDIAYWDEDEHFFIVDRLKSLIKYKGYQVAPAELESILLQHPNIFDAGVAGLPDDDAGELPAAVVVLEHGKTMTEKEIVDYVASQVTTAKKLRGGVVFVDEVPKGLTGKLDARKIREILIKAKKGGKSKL

| SMILES | activity change, negative = inhibition [%] | Potency |
| --- | --- | --- |
| CC1CCCN(c2ccc(C(=O)NCCc3ccccc3)cn2)C1 (stereo not given) |  | 7.57 µM (active) |
| COc1ccccc1NC(=O)c1cc(C2CC2)nc2c1c(C)nn2-c1ccc(C)cc1 | 2.95 |  |
| COc1ccc(C(=O)O/N=C(\N)c2ccccn2)cc1[N+](=O)[O-] |  | 12 µM (active) |
| CCCCN(C)c1nnc(NC(=O)Nc2ccc(Br)c(C)c2)s1 | -7 |  |
| COc1ccc(C2=NN(C(=O)c3cccnc3)C(c3ccccc3)C2)cc1 (stereo not given) | -10.9 |  |
| O=S(=O)(NCCc1csc(-c2ccccc2)n1)c1cccnc1 | -5.44 |  |
| Cc1ccc(/C=N/NC(=O)COc2ccccc2-c2ccccc2)cc1 | 4.74 |  |
| COc1ccc(S(=O)(=O)N2CCOCC2)cc1NC(=O)Cc1c(F)cccc1Cl | 4.57 |  |
| COc1cccc(C(=O)Nc2ccc3nc4n(c(=O)c3c2)CCCCC4)c1 |  | 16.9 µM (active) |
| Cc1nonc1C(=O)N/N=C/c1ccc(O)cc1 |  | 6.01 µM (active) |
| CC1=NN(c2ccc(Cl)c(C(=O)O)c2)C(=O)/C1=C/c1ccc(-c2ccccc2[N+](=O)[O-])o1 |  | 4.78 µM (active) |
| C=CCN(CC=C)C(=O)CN1C(=O)c2ccccc2C1=O | -1.87 |  |
| CCOC(=O)c1ccc(-c2ccc(/C=C(\C#N)C(=O)Nc3ccc(C)cc3)o2)cc1 | -3.16 |  |
| Cc1ccc(C)c(N2C(=O)N(Cc3c(F)cccc3Cl)c3ccccc3S2(=O)=O)c1 | 1.18 |  |
| C[C@@H](NC(=O)c1nc[nH]c1C(=O)N1CCN(C(=O)OC(C)(C)C)CC1)c1ccccc1 | 6.17 |  |
| Nc1cccc(S(=O)(=O)Nc2ccc(SC(F)F)cc2)c1 | -2.66 |  |
| O=C(c1ccco1)N1CCN(C(=O)c2cc(-c3ccccc3F)no2)CC1 |  | 13.5 µM (active) |
| Cc1cccn2c(=O)c(C(=O)NC(C)c3ccccc3)cnc12 (stereo not given) | -2.31 |  |
| O=C(CCCOc1ccccc1)Nc1cccc(C(=O)O)c1 |  | 15.1 µM (active) |
| COc1ccc(CN(C)Cc2nc3cc(OC)c(OC)cc3c(=O)[nH]2)c(OC)c1 | 0.629 |  |
| Cc1ccccc1CNC(=O)c1ccc(NC(=O)N2CCCCc3ccccc32)cc1 | -4.31 |  |
| CNC(=S)N/N=C/c1cn(Cc2ccc(C)cc2)c2ccccc12 | -5.46 |  |
| Cc1[nH]c2ccccc2c1/C=N\NC(=O)Cn1nnc(-c2ccccc2)n1 | -1.23 |  |
| Cc1nc(Cl)cc(N/N=C/c2ccccc2)n1 |  | 16.9 µM (active) |
| Cc1cccc(C(=O)Nc2nnc(S(=O)(=O)N3CCCCCC3)s2)c1 |  | 26.9 µM (active) |

| SMILES | activity change, negative = inhibition [%] | Potency |
| --- | --- | --- |
| COc1ccc(Nc2ncc(C(=O)Nc3cc(C)ccc3OC)c3ccccc23)cc1 | 7.13 |  |
| COc1cccc(N(C(=O)c2snc(C(N)=O)c2N)C(C(=O)NCC2CCCO2)c2c[nH]c3ccccc23)c1 (stereo not given) | -2.39 |  |
| Cc1ccc(NC(=O)c2oc3ccccc3c2C)c([N+](=O)[O-])c1 | -14 |  |
| CCN(CCCNC(=O)Cn1ncc2c([nH]c3ccccc32)c1=O)c1cccc(C)c1 | -2.09 |  |
| CC(=O)c1ccc(NC(=O)CSc2nc(-c3ccccc3F)nc3c2c(=O)n(C)c(=O)n3C)cc1 | 4.57 |  |
| Cc1nn(CC(=O)N2CCN(c3cccc(C(F)(F)F)c3)CC2)c(=O)c2cc3sccc3n12 | -8.4 |  |
| C=CCc1cccc2cc(C(=O)Nc3ccc(NC(C)=O)cc3)c(=O)oc12 | 1.63 |  |
| COc1ccc(CNC(=O)C2CCN(C(=O)c3ccccc3)CC2)cc1 |  | inactive |
| CC(=O)c1ccc(S(=O)(=O)N(C)CCCC(=O)N(C)Cc2ccccc2F)cc1 | 2.93 |  |
| O=C(CN1CCSCC1)N/N=C/c1ccc(Cl)cc1 | -17.5 |  |
| CCc1nnc(NC(=O)C2CCN(C(=O)c3ccccc3C)CC2)s1 | -0.48 |  |
| COc1ccccc1OCC(=O)O/N=C(\N)c1ccccn1 |  | 19 µM (active) |
| C/C(=N\Nc1nc(Nc2ccccc2)nc(N2CCOCC2)n1)c1cccs1 |  | 19 µM (active) |
| CCCc1nc(NCc2ccc3c(c2)OCO3)c2nnn(Cc3ccccc3Cl)c2n1 | -0.879 |  |
| CCOC(=O)C1=C(N)N2C(=O)C(C)SC2=C(C(=O)OCC)C1c1cc(OC)c(OC)c(OC)c1 (stereo not given) | -0.321 |  |
| Cc1nc2scc(-c3cccs3)c2c(=O)n1N | -1.84 |  |
| CN=C1S/C(=C\c2ccc(Sc3ccc(Cl)cc3)o2)C(=O)N1C | -3.48 |  |
| CCOC(=O)c1sc(NC(=O)/C=C/c2ccc(C(C)C)cc2)c(C(=O)OCC)c1C | -0.567 |  |
| CC(=O)N1CCN(C(=O)Nc2cccc(C(F)(F)F)c2)CC1 | -0.34 |  |
| CC(Oc1ccccc1F)C(=O)NN (stereo not given) | 1.14 |  |
| Nc1cccc(CCc2nc3ccccc3[nH]2)c1 | -21.6 |  |
| COc1cc(OC)cc(C(=O)Nc2ccc3nc(Nc4cccc(C(F)(F)F)c4)cc(C)c3c2)c1 | -0.831 |  |
| CCc1cc2c(=O)c(-c3ccon3)c(N)oc2cc1OC |  | 2.39 µM (active) |
| CC1CCN(C(=O)c2ccc(CSc3ccc(Cl)cc3)cc2)CC1 | -1.34 |  |
| CCOc1ccc(C(C(=O)NC2CCCC2)N(C(=O)c2snc(C(N)=O)c2N)C2CCCC2)cc1 (stereo not given) | -1.43 |  |
